Measured values from PubChem BioAssay (EPA / NIEHS).
Values joined by “and” are separate entries in the source; they are usually repeats but may differ in a detail not shown here. Identical values can stand only once. Where a structure was tested more than once in an assay, its records may differ in their call. Active and inactive are the calls of the source. The calls were made as follows: active = hit-call score of the fitted dose curve at least 0.9, where 1 is the maximum; inactive = score below 0.9.

read-out: growth arrest and DNA damage 45 (GADD45A), GADD45A (gene 1647); assay: LTEA_HepaRG_GADD45A: Life Technologies and Expression Analysis (LTEA) Assay for growth arrest and DNA damage 45 (GADD45A) using HepaRG (AID 2283458); conditions: mRNA level, 48 h; actives raise or lower the signal
Description: LTEA_HepaRG is a cell based, multiplexed-readout assay that uses HepaRG, a human liver cell line, with measurements taken at 48 hours after chemical dosing on a 96-well plate.LTEA_HepaRG_GADD45A is one of 102 assay component(s) measured in the LTEA HepaRG cell culture assay. It is a marker of Oxidative Stress.Data from the assay component LTEA_HepaRG_GADD45A was analyzed into 1 endpoint. This assay endpoint, LTEA_HepaRG_GADD45A, was analyzed with bidirectional fitting relative to DMSO as the negative control and baseline of activity. Using a type of inducible reporter, measures of mRNA induction for gain or loss-of-signal activity can be used to understand regulation of transcription factor activity. To generalize the intended target to other relatable targets, this assay endpoint is annotated to the cell cycle intended target family, where the subfamily is Oxidative Stress.
A total of 1060 chemcials from the ToxCast library were tested in eight-point concentration-response experiments. Cell culture and cytotoxicity assays were conducted at Thermo Fisher Scientific's Custom Services facility (Madison, WI). A single lot of human HepaRG cells (Thermo Fisher Scientific, Frederick, MD) was used for the cell culture experiments. 96-well format collagen type I coated plates of human HepaRG cells were prepared using established methods. Briefly, cryopreserved HepaRG cells were thawed, plated at a density of approximately 100,000 cells/well in HepaRG Thaw, Plate, and General Purpose media (HPRG770, Thermo Fisher Scientific), and incubated for 48 hours. 0.5% DMSO was selected as vehicle control to balance the requisite need of DMSO in HepaRG cultures to maintain differentiation (for example, baseline metabolism, proportions of hepatocytes vs. cholangiocytes), while enabling further hepatic receptor pathway activation (for example, PXR and CAR) in response to chemical exposure. 48 hours after plating, the culture medium was replaced with HepaRG Serum-Free Incudtion Media. Cells were exposed to each test chemical in duplicate and maintained in CO2 incubators for another 48 hours. Chemical plates were thawed to room temperature and 200x concentrations of treatment groups were prepared. 8-point conentration-reponse curves were made with the highest exposure at 100 uM, followed by half-log dilutions, all in 0.5% DMSO. Each test plate contained variouse controls, induction positive controls (1mM phenobarbital), cytotoxicity positive controls ([…] aflatoxin B1), vehicle controls (0.5% DMSO), and total lysis controls (0.5% DMSO). Cell morphology images were taken using an Essen IncuCyte FLR automated microscope, with six 96-well plates imaged in about 24 minutes. Images were captured and exported and JPEG files. Spent culture media was transfered to black-well plates for the LDH assay, and remaining media was sorted at -80 C for later use. Cells were treated with RLT buffer and frozen until shipped for gene expression analysis. Total RNA was isolated from the cell suspension in 75 uL of Buffer RLT (Qiagen, Germantown, MD 20874) by Quintiles/Expression Analysis (Durham, NC) using a custom isolation procedure. Total RNA from each plate well was transferred to a preamplification plate. Fluidigm's 96.96 Dynamic ArrayTM (Fluidigm, Amsterdam, the Netherlands) technology was used for gene expression analyses by quantitative reverse transcription polymerase chain reaction (qRT-PCR, performed by Quintiles/Expression Analysis, Durham, NC)89. Standard TaqManTM Assays (Applied Biosystems/ThermoFisher Scientific, Foster City, CA) were used to assess the expression of 93 genes selected based on their selectivity and sensitivity to important hepatic receptors known to be modulated by environmental chemicals; importance in human hepatocyte functionality; and hepatotoxicity. […]

| SMILES | AC50 | outcome |
| --- | --- | --- |
| CC(=O)[C@H]1CC[C@H]2[C@@H]3CCC4=CC(=O)CC[C@]4(C)[C@H]3CC[C@]12C | 47.8 µM (active) |  |
| CSC(=O)c1cccc2nnsc12 |  | inactive |
| O=C(c1ccc(O)cc1O)c1ccc(O)cc1O |  | inactive |
| C#C[C@]1(O)CC[C@H]2[C@@H]3CCC4=CC(=O)CC[C@@H]4[C@H]3CC[C@@]21CC |  | inactive |
| CCN(CC)C(=O)c1cccc(C)c1 |  | inactive |
| Oc1ccc(C(c2ccc(O)cc2)C(Cl)(Cl)Cl)cc1 | 90.9 µM (active) |  |
| C=CCOC(Cn1ccnc1)c1ccc(Cl)cc1Cl (stereo not given) | 59.1 µM (active) |  |
| S=C([S-])NCCNC(=S)[S-].[Mn+2] | 5.52 µM (active) |  |
| O=C(Nc1ccc([N+](=O)[O-])cc1Cl)c1cc(Cl)ccc1O | 4.29 µM (active) |  |
| COC(=O)c1ccccc1C(=O)O |  | inactive |
| CN(C)C(=O)Nc1ccc(Cl)c(Cl)c1 |  | inactive |
| CCCCC(CC)COC(=O)c1ccccc1C(=O)O (stereo not given) |  | inactive |
| N#CSCSc1nc2ccccc2s1 |  | inactive |
| CCCCOCCOCCOCc1cc2c(cc1CCC)OCO2 |  | inactive |
| CC(=O)S[C@@H]1CC2=CC(=O)CC[C@]2(C)[C@H]2CC[C@@]3(C)[C@@H](CC[C@@]34CCC(=O)O4)[C@H]12 |  | inactive |
| CCN(Cc1c(F)cccc1Cl)c1c([N+](=O)[O-])cc(C(F)(F)F)cc1[N+](=O)[O-] |  | inactive |
| N[C@@H](Cc1cc(I)c(Oc2ccc(O)c(I)c2)c(I)c1)C(=O)O |  | inactive |
| CCOC(=O)c1ccc(O)cc1 |  | inactive |
| CCSC(=O)N(CC(C)C)CC(C)C |  | inactive |
| CC(C)(c1ccc(O)cc1)c1ccc(O)cc1 |  | inactive |

| SMILES | AC50 | outcome |
| --- | --- | --- |
| CCOC(=O)C(C)Oc1ccc(Oc2nc3ccc(Cl)cc3o2)cc1 (stereo not given) |  | inactive |
| CCCCOC(=O)[C@@H](C)Oc1ccc(Oc2ccc(C(F)(F)F)cn2)cc1 |  | inactive |
| CCCOC(=O)c1ccc(C(=O)OCCC)nc1 |  | inactive |
| CCOC(=O)COc1cc(-n2ncc(C(F)(F)F)c(C)c2=O)c(F)cc1Cl |  | inactive |
| COc1c(Cl)ccc(Cl)c1C(=O)O |  | inactive |
| COC(=O)c1ccc(I)cc1S(=O)(=O)NC(=O)Nc1nc(C)nc(OC)n1 |  | inactive |
| CCCCOC(=O)C(C)Oc1ccc(Oc2ccc(C(F)(F)F)cn2)cc1 (stereo not given) |  | inactive |
| CC(C)(C)[C@@H](O)[C@@H](Cc1ccc(Cl)cc1)n1cncn1 |  | inactive |
| CCCN(CCC)C(=O)SCC |  | inactive |
| S=C(S)NCCNC(=S)S.[Mn+2].[S-]C([S-])=NCCN=C([S-])[S-].[Zn+2] | 3.61 µM (active) and 2.03 µM (active) | inactive |
| COC(=O)CSc1cc(N=c2sc(=O)n3n2CCCC3)c(F)cc1Cl |  | inactive |
| CCOC(=O)NCCOc1ccc(Oc2ccccc2)cc1 | 79.5 µM (active) |  |
| COCCO |  | inactive |
| CCNc1nc(N)nc(Cl)n1 |  | inactive |
| CCCN(CCC)c1c([N+](=O)[O-])cc(C(F)(F)F)c(N)c1[N+](=O)[O-] |  | inactive |
| CCCCCOC(=O)COc1cc(N2C(=O)C3=C(CCCC3)C2=O)c(F)cc1Cl |  | inactive |
| CC1(C)C(C=C(Cl)Cl)C1C(=O)OCc1cccc(Oc2ccccc2)c1 (stereo not given) |  | inactive |
| C[C@]12CC[C@@H]3c4ccc(O)cc4C[C@@H](CCCCCCCCCS(=O)CCCC(F)(F)C(F)(F)F)[C@H]3[C@@H]1CC[C@@H]2O (stereo not given in full) | 0.105 µM (active) |  |
| CCC(C)OC(=O)N1CCCCC1CCO (stereo not given) |  | inactive |
